Experimental data published in PubChem BioAssay (Tox21).
Records with an inconclusive call do not appear. Activity calls are given as the source filed them. Unless noted, calls follow the shape of the full dose curve.

Tests used:
[1] = Nuclear factor erythroid 2-related factor 2/antioxidant responsive element (Nrf2/ARE) small molecule agonists: qHTS cell viability counter screen in human keratinocytes (AID 1919968; active = well fitted curve in the direction sought with a large enough effect in the repeat runs; an effect the other way counts as inactive or inconclusive; also: nearly all actives have a fitted effect of over 55% in size)
In short: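 Cytotoxicity was multiplexed with the Nrf2/ARE luciferase assay in the same wells. Stably transfected HaCaT keratinocytes were treated with test compounds for 23 h at 37 C. Cell viability was then measured by CellTiter-Fluor fluorescence.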

[2] = Nuclear factor erythroid 2-related factor 2/antioxidant responsive element (Nrf2/ARE) small molecule agonists: luciferase reporter gene qHTS assay in human keratinocytes (AID 1919969); also: nearly all actives have a fitted effect of over 35% in size
[3] = biological target: Gonadotropin-releasing hormone receptor (Homo sapiens) (UniProt P30968); test: Human gonadotropin-releasing hormone receptor (GnRHR) small molecule agonists, calcium flux assay in GnRHR-HEK293 cells (AID 1920063); also: nearly all actives have a fitted effect of over 35% in size
In short: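 Agonist activity was measured as intracellular calcium flux in HEK293 cells engineered to stably express human GnRHR. After dye loading for 1 hour at 37 C, compounds in DMSO were added and fluorescence was followed for 3 minutes.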

[4] = biological target: KiSS-1 receptor (Homo sapiens) (UniProt Q969F8); test: Human kisspeptin (KISS1R) small molecule agonists, calcium flux assay in KISS1R-HEK293 cells (AID 1920064; active = well fitted curve in the direction sought with a large enough effect in the repeat runs; an effect the other way counts as inactive or inconclusive)
In short: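 Agonist activity is monitored as intracellular calcium rise in engineered HEK293 cells carrying human KISS1R. Cells are dye-loaded for 1 h at 37 C before compound addition, and fluorescence is recorded for 3 min.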

[5] = G protein-coupled receptor (GPCR) small molecule agonists, calcium flux assay: HEK293 wild type cell line counter screen (AID 1920065)
In short: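 Seed cells, incubate 18 h (37 C, 5% CO2); add calcium dye, 1 h at 37 C; pin-transfer compounds, ATP control or DMSO; read fluorescence 480/540 nm each second for 3 min.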

[6] = p53 small molecule agonists, cell-based qHTS assay with human liver microsomes (AID 1963577);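 also: p53 response element beta-lactamase reporter cells with liver microsomes plus NADPH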
In short: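 With metabolic activation: human liver microsomes (0.5 mg/mL final) plus NADPH (0.5 mg/mL final) added alongside compounds to p53RE-bla cells; 16 h 37 C exposure; beta-lactamase read by LiveBLAzer fluorescence.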

[7] = p53 small molecule agonists, cell-based qHTS assay with rat liver microsomes (AID 1963578)
In short: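 Metabolic activation by rat liver microsomes and NADPH, each 0.5 mg/mL final, added right after compounds to p53RE-bla reporter cells (4,000/well, plated 5 h earlier). 16 h at 37 C, then LiveBLAzer substrate for 2 h at room temperature in the dark; fluorescence read-out.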

[8] = p53 small molecule agonists, cell-based qHTS assay with human liver microsomes: qHTS cell viability counter screen (AID 1963579); also: nearly all actives have a fitted effect of over 45% in size
In short: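 Metabolic activation used human liver microsomes and NADPH, both 0.5 mg/mL final, over 16 hours at 37 C on p53RE-bla cells (4,000/well). Cytotoxicity measured by CellTiter-Glo luminescence, 30 min at room temperature.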

[9] = p53 small molecule agonists, cell-based qHTS assay with rat liver microsomes: qHTS cell viability counter screen (AID 1963580); also: nearly all actives have a fitted effect of over 45% in size
In short: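 Cytotoxicity counter screen: intracellular ATP read by CellTiter-Glo luminescence in the p53 reporter wells. HCT-116 p53RE-bla cells were treated for 16 h at 37 C alongside rat liver microsomes and NADPH, each 0.5 mg/mL final.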

[10] = p53 small molecule agonists, cell-based qHTS assay: qHTS cell viability counter screen (AID 1963581); also: nearly all actives have a fitted effect of over 45% in size
In short: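 Viability was counter-screened in parallel with the p53 agonist reporter by measuring intracellular ATP luminescence in the same HCT-116 p53RE-bla wells after 16 h compound treatment at 37 C.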

[11] = p53 small molecule agonists, cell-based qHTS assay (AID 1963582; active = well fitted activation curve with a large enough effect in the signal ratio in the repeat runs, not every such curve was filed as active; the % refers to the signal ratio)
In short: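 Cells carrying a p53-responsive bla reporter are treated with test compounds for 16 h at 37 C; beta-lactamase activity is then detected with LiveBLAzer B/G FRET substrate after 2 h at room temperature.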

[12] = biological target: 5-hydroxytryptamine receptor 2A (Homo sapiens) (UniProt P28223); test: 5-hydroxytryptamine receptor 2A (HTR2A) small molecule antagonists, cell-based qHTS assay (AID 1963586); also: nearly all actives have a fitted effect of over 45% in size
In short: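 CHO cells stably expressing human HTR2A were plated for 18 h at 37 C, then loaded with calcium dye for 1 h. Compounds were preincubated 5 min at room temperature before DOI (4 nM solution) was added. Kinetic fluorescence was read for 3 min.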

[13] = biological target: 5-hydroxytryptamine receptor 2A (Homo sapiens) (UniProt P28223); test: 5-hydroxytryptamine receptor 2A (HTR2A) small molecule agonists, cell-based qHTS assay (AID 1963587); also: nearly all actives have a fitted effect of over 30% in size
In short: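 Kinetic calcium-flux fluorescence (2 min, 1 sec intervals) after compound addition in agonist mode. HTR2A-CHO cells were cultured 18 h, then dye-loaded 1 h at 37 C.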

[14] = biological target: Muscarinic acetylcholine receptor M1 (Homo sapiens) (UniProt P11229); test: Cholinergic receptor muscarinic 1 (CHRM1) small molecule antagonists, cell-based qHTS assay (AID 1963588); also: nearly all actives have a fitted effect of over 40% in size
In short: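 Compounds were tested at 15 concentrations in three independent runs. Dye-loaded CHRM1-CHO cells were exposed 5 min at room temperature before stimulation by acetylcholine added at 50nM. Intracellular calcium was read kinetically on FDSS for 3 min.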

[15] = biological target: Muscarinic acetylcholine receptor M1 (Homo sapiens) (UniProt P11229); test: Cholinergic receptor muscarinic 1 (CHRM1) small molecule agonists, cell-based qHTS assay (AID 1963589); also: nearly all actives have a fitted effect of over 35% in size
In short: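 Cells were plated and incubated 18 h at 37 C/5% CO2, loaded with calcium dye for 1 h at 37 C, then treated with compounds in DMSO. Fluorescence was recorded kinetically at 1 sec intervals.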

[16] = cAMP Responsive Elements (CRE) small molecule agonists, cell-based qHTS assay (AID 1963590)
In short: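 Cells carrying a CRE-driven beta-lactamase reporter (HEK 293T) are seeded, incubated overnight (18 h), and treated with test compounds for 3 h at 37 C; reporter activity is then detected with a FRET substrate after 2 h at room temperature.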

[17] = cAMP Responsive Elements (CRE) small molecule antagonists, cell-based qHTS assay (AID 1963591; active = well fitted inhibition curve with a large enough effect in the signal ratio in the repeat runs, not every such curve was filed as active; the % refers to the signal ratio)
In short: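 Cells (CRE-bla HEK 293T, DMEM with 10% dialyzed FBS and 25 mM HEPES) are seeded and incubated 18 h. Compounds are added with NKH477 agonist at 0.25 uM final for 3 h, then FRET substrate for 2 h.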

[18] = biological target: Beta-2 adrenergic receptor (Homo sapiens) (UniProt P07550); test: Adrenergic beta2 receptor (ADRB2) small molecule antagonists, cell-based qHTS assay (AID 1963592); also: series mostly up to about 92 µM; nearly all actives have a fitted effect of over 50% in size
In short: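 Assay format: CHO-ADRB2 cells, 18-20hr seeding at 37C/5% CO2, then compound plus 1nM isoproterenol agonist mix for 0.5hr RT. Homogeneous time-resolved fluorescence cAMP detection after 1hr, expressed as 665/615 nm ratio.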

[19] = biological target: D(2) dopamine receptor (Homo sapiens) (UniProt P14416); test: Dopamine D2 receptor (DRD2) small molecule agonists, cell-based qHTS assay (AID 1963594); also: nearly all actives have a fitted effect of over 35% in size
In short: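 cAMP accumulation in DRD2-HEK293 cells measured by HTRF after 1 h detection; compounds added 10 min before NKH477 (200nM […]) forskolin-analogue stimulation, 30 min at room temperature, with Ro20-1724 present at 0.1 mM final.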

[20] = biological target: D(2) dopamine receptor (Homo sapiens) (UniProt P14416); test: Dopamine D2 receptor (DRD2) small molecule antagonists, cell-based qHTS assay (AID 1963595; active = well fitted inhibition curve with a large enough effect in the signal ratio in the repeat runs, with a control signal flat; the % refers to the signal ratio)
In short: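 Human DRD2 antagonist qHTS measuring cAMP by HTRF. The cells are exposed to compound for 10 min, then to NKH477 (200 nM) and quinpirole (12 nM) for 30 min at RT, with Ro20-1724 (0.1 mM) present throughout.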

Measured: Potency

Sequence of KiSS-1 receptor (Homo sapiens) (Q969F8 whole entry, looked up): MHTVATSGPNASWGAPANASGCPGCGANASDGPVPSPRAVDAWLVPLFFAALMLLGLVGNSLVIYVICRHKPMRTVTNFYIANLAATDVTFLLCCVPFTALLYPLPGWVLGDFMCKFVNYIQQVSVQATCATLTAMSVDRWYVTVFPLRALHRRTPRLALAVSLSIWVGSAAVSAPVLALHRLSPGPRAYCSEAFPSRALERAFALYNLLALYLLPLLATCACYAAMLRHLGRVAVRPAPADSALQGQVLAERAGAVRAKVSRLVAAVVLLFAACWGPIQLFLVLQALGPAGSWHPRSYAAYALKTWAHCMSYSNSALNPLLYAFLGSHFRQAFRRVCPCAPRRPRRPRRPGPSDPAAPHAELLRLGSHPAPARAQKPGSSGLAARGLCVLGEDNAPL
Sequence of Gonadotropin-releasing hormone receptor (Homo sapiens) (P30968 whole entry, looked up): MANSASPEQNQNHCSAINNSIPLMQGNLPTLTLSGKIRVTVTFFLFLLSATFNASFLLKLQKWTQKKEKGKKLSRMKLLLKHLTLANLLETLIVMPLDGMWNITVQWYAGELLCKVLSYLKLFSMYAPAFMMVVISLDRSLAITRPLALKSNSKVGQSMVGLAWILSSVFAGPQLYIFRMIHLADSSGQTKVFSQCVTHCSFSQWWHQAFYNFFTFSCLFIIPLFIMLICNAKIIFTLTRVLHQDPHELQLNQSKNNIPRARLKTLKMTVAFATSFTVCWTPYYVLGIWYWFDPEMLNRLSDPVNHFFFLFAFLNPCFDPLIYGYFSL
Sequence of Muscarinic acetylcholine receptor M1 (Homo sapiens) (P11229 whole entry, looked up): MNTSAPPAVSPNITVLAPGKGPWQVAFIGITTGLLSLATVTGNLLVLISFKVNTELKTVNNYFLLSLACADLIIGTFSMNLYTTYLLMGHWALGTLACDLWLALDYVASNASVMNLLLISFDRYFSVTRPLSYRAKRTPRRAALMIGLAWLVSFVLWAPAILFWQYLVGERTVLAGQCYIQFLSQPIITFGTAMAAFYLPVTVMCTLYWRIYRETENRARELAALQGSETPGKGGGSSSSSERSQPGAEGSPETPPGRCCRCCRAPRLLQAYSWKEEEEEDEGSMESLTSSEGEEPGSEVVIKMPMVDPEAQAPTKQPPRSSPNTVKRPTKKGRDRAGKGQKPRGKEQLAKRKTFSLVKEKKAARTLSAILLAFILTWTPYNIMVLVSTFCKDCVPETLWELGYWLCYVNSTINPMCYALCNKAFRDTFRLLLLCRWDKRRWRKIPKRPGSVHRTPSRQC
Sequence of D(2) dopamine receptor (Homo sapiens) (P14416 whole entry, looked up): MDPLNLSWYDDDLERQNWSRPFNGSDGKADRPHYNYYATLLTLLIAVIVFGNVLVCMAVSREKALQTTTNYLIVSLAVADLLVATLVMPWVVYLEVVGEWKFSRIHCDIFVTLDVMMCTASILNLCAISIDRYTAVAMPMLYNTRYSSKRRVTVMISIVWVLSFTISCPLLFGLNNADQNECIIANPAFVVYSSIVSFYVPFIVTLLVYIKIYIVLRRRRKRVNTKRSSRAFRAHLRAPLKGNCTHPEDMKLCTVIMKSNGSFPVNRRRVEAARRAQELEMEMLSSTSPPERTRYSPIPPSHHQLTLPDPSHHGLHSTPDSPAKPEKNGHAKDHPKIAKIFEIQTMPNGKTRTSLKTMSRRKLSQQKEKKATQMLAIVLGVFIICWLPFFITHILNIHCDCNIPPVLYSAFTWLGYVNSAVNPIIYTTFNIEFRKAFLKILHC
Sequence of 5-hydroxytryptamine receptor 2A (Homo sapiens) (P28223 whole entry, looked up): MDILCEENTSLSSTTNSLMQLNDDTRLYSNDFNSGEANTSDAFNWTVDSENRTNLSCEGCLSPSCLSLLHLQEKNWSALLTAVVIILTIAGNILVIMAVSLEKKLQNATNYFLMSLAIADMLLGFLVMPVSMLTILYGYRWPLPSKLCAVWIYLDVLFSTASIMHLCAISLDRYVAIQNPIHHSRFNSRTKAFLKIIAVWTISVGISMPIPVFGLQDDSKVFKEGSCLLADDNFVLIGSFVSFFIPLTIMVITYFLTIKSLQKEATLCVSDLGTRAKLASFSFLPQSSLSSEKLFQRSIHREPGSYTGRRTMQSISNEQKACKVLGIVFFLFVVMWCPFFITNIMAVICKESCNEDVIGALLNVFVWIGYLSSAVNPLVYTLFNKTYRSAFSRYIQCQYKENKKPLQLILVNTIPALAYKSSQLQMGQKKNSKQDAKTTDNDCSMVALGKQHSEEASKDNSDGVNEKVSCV
Sequence of Beta-2 adrenergic receptor (Homo sapiens) (P07550 whole entry, looked up): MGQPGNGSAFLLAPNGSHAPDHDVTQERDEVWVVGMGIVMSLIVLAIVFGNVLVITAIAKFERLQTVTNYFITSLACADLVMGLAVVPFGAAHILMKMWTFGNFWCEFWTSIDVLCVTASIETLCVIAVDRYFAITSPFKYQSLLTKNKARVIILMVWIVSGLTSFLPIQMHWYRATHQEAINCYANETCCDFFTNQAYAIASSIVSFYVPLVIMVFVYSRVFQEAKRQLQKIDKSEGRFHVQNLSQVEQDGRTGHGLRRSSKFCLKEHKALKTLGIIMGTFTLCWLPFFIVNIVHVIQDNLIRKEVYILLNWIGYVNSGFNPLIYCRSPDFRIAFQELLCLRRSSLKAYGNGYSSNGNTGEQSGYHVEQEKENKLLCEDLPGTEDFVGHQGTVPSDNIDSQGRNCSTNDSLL

C#CCOC(=O)/C=C(C)/C=C/CC(C)CCCC(C)C (centres undefined)
inactive: all assays above

Cc1cc(Cl)ccc1N=CN(C)C
inactive: all assays above

Cc1cc(Cl)ccc1OC(C)C(=O)O (centres undefined)
inactive: all assays above

c1ccc2c(c1)Oc1ccccc1O2
inactive: all assays above

COC[C@H](C)N(C(=O)CCl)c1c(C)csc1C
inactive: all assays above

C=CCOCC1CO1 (centres undefined)
not listed: [19]
inactive: all other assays above

BrCC(Br)c1ccccc1 (centres undefined)
inactive: all assays above
